This is a sample that favours compounds with a hit; in the whole collection about 2.3% have one here.
SENP6 inh = inhibitors of human SENP6 protease | AID 2599 | Q9GZR1 | 330,000 compounds, 1.8% hits | inhibition, % at 10 µM | Recombinant SENP6 catalytic domain, aminoluciferin luminescence;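 active = inhibition above about 50% at the single tested dose, limit read from the data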
Target sequence (Q9GZR1 628-1112 limits assumed): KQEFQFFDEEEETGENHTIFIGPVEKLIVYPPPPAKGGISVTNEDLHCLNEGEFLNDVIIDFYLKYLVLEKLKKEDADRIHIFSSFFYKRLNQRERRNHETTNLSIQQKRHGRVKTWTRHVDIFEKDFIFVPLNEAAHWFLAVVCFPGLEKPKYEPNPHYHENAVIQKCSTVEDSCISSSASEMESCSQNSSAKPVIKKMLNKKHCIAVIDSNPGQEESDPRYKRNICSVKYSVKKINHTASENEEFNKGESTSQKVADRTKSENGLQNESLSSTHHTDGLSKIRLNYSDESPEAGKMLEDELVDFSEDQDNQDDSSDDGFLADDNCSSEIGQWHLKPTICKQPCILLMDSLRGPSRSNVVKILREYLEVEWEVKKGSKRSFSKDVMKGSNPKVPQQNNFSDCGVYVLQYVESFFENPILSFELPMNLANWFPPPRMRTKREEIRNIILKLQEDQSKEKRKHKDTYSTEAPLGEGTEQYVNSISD
LGR2 inh = Drosophila LGR2 receptor signaling inhibition | inhibition, % at 9.99 µM | 380,000 compounds, 0.35% hits | HEK293 LGR2, CRE-luciferase, bursicon-stimulated, 4 h | AID 720647;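 active = drop in luminescence signal, shown as inhibition above about 50% in the replicate tests, limit read from the data, passing the limit was not always enough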;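 note: agonist challenge used bursicon conditioned medium at about half maximal strength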
SENP8 block-1 = blocks human SENP8 cleavage of Nedd8 substrate | Q96LD8 | recombinant SENP8, Nedd8 substrate fluorescence | inhibition, % at 20 µM | 360,000 compounds, 0.64% hits | AID 602440; in the data active = inhibition mostly above about 40%, no sharp cut-off; inactive = mostly below about 27%
HSP90 inh = blocks HSP90-mediated luciferase refolding in reticulocyte lysate. Rabbit reticulocyte lysate, luciferase refolding luminescence, 3 h. 290,000 compounds, 0.91% hits. inhibition, % at 5.6 µM. AID 1789;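 active = inhibition above the screen-wide mean plus 3 SD, computed separately per campaign, cut at about 16% in these data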;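 note: inhibitors lower the luminescence because luciferase stays unfolded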
SENP8 block-2 = inhibitors of human SENP8 protease | Q96LD8 | purified SENP8, Z-RLRGG-aminoluciferin cleavage, luminescence | inhibition, % at 10 µM | 330,000 compounds, 1.2% hits | AID 2540; in the data active = inhibition above about 50%
SENP7 inh = blocks the human protease SENP7; Q9BQF6; inhibition, % at 5 µM; recombinant SENP7, Z-RLRGG-aminoluciferin luminescence, 40 min; AID 434973; 330,000 compounds, 1.5% hits;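 active = inhibition above about 50% at the single test dose, limit read from the data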
SENP8 confirm = human SENP8 inhibition, confirmed; 6,200 compounds, 40% hits; inhibition, % at 12.5 µM; Recombinant SENP8, Z-RLRGG-aminoluciferin luminescence, 60 min; AID 488912; shares compounds with SENP7 inh;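 active = mean inhibition across replicates above about 50%, limit read from the data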
SENP6 confirm = human SENP6 inhibition, confirmed | recombinant SENP6, Z-RLRGG-aminoluciferin luminescence | 6,200 compounds, 58% hits | inhibition, % at 12.5 µM | shares compounds with SENP7 inh
SENP7 conf = confirmation of human SENP7 protease inhibitors; shares compounds with SENP7 inh; recombinant SENP7, Z-RLRGG-aminoluciferin luminescence, 40 min; inhibition, % at 12.5 µM; 6,200 compounds, 69% hits
Casp3 select = selectivity test for SENP inhibitors: human caspase-3 inhibition; shares compounds with SENP7 inh; AID 488918; inhibition, % at 12.5 µM; 6,200 compounds, 60% hits; purified caspase-3, Z-DEVD-aminoluciferin luminescence, 60 min;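 active = mean inhibition above about 50%, limit read from the data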
Luc interf = interferes with luciferase luminescence in SENP counter-screen | Pre-incubated SENP8/Z-RLRGG-aminoluciferin, luciferase luminescence interference | inhibition, % at 12.5 µM | 6,200 compounds, 39% hits | shares compounds with SENP7 inh;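 active = mean inhibition above about 50% when retested at one dose, limit read from the data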
Hits are given with their value; – = inactive; · = no result shown.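 Rule for the calls, unless noted: active = mean inhibition above about 50% in the one-dose retest (limit read from the data); inactive = the rest.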

SMILES	SENP6 inh	LGR2 inh	SENP8 block-1	HSP90 inh	SENP8 block-2	SENP7 inh	SENP8 confirm	SENP6 confirm	SENP7 conf	Casp3 select	Luc interf
O=[N+]([O-])c1ccccc1N/N=C/c1ccccc1	63	–	–	–	61	95	–	–	–	–	–
COc1ccc2c(c1)CC/C2=N\OC(=O)c1ccccc1C	79	–	–	–	73	80	–	82	83	72	–
O=C(c1cc2ccccc2o1)c1cccs1	–	·	–	–	51	72	–	75	93	68	58
CC(C)Cc1csc(NC(=O)c2ccccc2Cl)c1C(=O)O	–	–	–	–	–	–	·	·	·	·	·
CN(C)C(=O)C[C@@H]1CC[C@@H]2[C@@H](COc3ccc(NC(=O)C4CCC4)cc3C(=O)N2C)O1	·	–	·	·	·	·	·	·	·	·	·
CCCCCC(=O)N1CCCC(c2nc(-c3ccc(OC)cc3)no2)C1 (stereo not drawn)	–	·	–	–	–	–	·	·	·	·	·
CC(C)=CCC1=C(OCC(=O)O)C(=O)c2ccccc2C1=O	–	–	72	–	76	–	80	87	65	–	–
CCc1ccc(/C=N\NC(=O)c2ccc(Br)o2)s1	55	–	–	–	–	–	–	–	76	67	54
C[C@H]1CN([C@@H](C)CO)C(=O)c2cc(-c3ccccc3)cnc2O[C@@H]1CN(C)C(=O)C1CCCCC1	·	–	·	·	·	·	·	·	·	·	·
Cc1noc(C)c1S(=O)(=O)N(C)C[C@H]1OCCCC[C@@H](C)Oc2ccc(NC(=O)Nc3ccc(C(F)(F)F)cc3)cc2C(=O)N([C@@H](C)CO)C[C@@H]1C	·	–	·	·	·	·	·	·	·	·	·
O=C(Nc1ccc2c(c1)[C@H]1C[C@H](CC(=O)N3CCc4ccccc4C3)O[C@H](CO)[C@H]1O2)C1CCOCC1	·	–	·	·	·	·	·	·	·	·	·
COc1ccc(-c2cc(C(=O)Nc3ccccc3)on2)cc1	61	–	–	–	–	86	–	–	–	–	–
C[C@H]1CN([C@@H](C)CO)C(=O)c2cccc(NS(=O)(=O)c3cn(C)cn3)c2O[C@H]1CN(C)C(=O)NC1CCCCC1	·	–	·	·	·	·	·	·	·	·	·
Cn1cccc1C(=O)C(=O)Nc1ccc(F)c(F)c1	89	–	–	–	80	83	–	–	77	53	–
O=C(N[C@H]1CC[C@@H](CCn2cc(Cc3ccccc3)nn2)O[C@@H]1CO)c1ccccn1	·	–	·	·	·	·	·	·	·	·	·
O=C1NC(=S)S/C1=C\c1ccc2ccccc2c1	90	–	–	–	88	–	–	50	–	–	–
COc1ccc(N(C(=O)c2ccco2)S(=O)(=O)c2cccc([N+](=O)[O-])c2)cc1	–	·	–	–	–	–	·	·	·	·	·
Cc1nnc(SCc2cc(=O)[nH]c(/N=C(\N)Nc3ccccc3)n2)s1	–	–	–	–	–	–	·	·	·	·	·
COc1ccc(-c2noc(Cc3cccs3)n2)cc1	50	·	–	–	–	–	–	–	69	–	–
Cc1nc(N=Nc2ccc(O)cc2)n[nH]1	75	–	–	–	–	58	58	53	86	87	63
CCN(CC)S(=O)(=O)c1ccc(NC(=O)c2ccccn2)cc1	63.8	·	–	–	–	59.4	–	–	80.8	67.7	57.0
Brc1ccc(OCCN2CCOCC2)cc1	–	–	–	–	–	–	·	·	·	·	·
C[C@H]1CN([C@@H](C)CO)C(=O)CCCn2cc(nn2)CO[C@H]1CN(C)Cc1ccncc1	·	–	·	·	·	·	·	·	·	·	·
Brc1ccc(Nc2nc(-c3cccnc3)cs2)cc1	–	–	–	–	–	–	·	·	·	·	·
COc1cc(OC)cc(-c2cc3ncccc3cn2)c1	–	–	–	·	–	53	–	–	68	66	51
COc1ccc(NC(=O)c2cccc(Oc3ccccc3)c2)cn1	71.5	–	–	–	–	61.6	52.1	52.0	83.4	–	–
